The record followed here is PubChem BioAssay (NCI).

Compounds without any hit were thinned out: in the full panel of roughly 83,000, 20% have a hit.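 Activity criterion: percent growth below 10, measured after cells in 96-well plates were exposed to a single compound concentration for 48 hours.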 Values without a mark were called inactive. Activity calls are given as the source filed them.

This assay has as its system IGROV1 ovarian. Nature of the assay: NCI-60 one-dose screen, 48 h (100 = growth as untreated, 0 = no growth, -100 = all killed). Particulars: 10 µM unless noted. As to the method:
Growth inhibition of the IGROV1 human tumor cell line is measured as a screen for anti-cancer activity. Cells are grown in 96 well plates and exposed to the test compound for 48 hours. Compounds are tested at a single concentration, which is 10^-5 M for most compounds. The reported endpoint is percent growth (GI% or GIPRCNT), where numbers from 0 - 100% represent growth inhibition, and numbers from -100% - 0 represent cell death. For example, a value of 40 represents 60% growth inhibition. A value of 0 means no net growth occurred over the course of the experiment. A value of -40 indicates 40% of cells at the beginning of the experiment died by the end of the experiment. A value of -100 means all cells are dead at the end of the experiment.
NCI-60 Human Tumor Cell Lines Screen was performed using the standard one-dose NCI protocol, which is described in more detail at https://dtp.cancer.gov/discovery_development/nci-60/default.htm.
Compounds with GIPRCNT values below 10 were considered active. Activity score was based on GIPRCNT using the following formula: […]
Score is 0 for GIPRCNT values of 100 or above, 50 for GIPRCNT values of 0, and 100 for GIPRCNT values of -100.
Take `COc1ccc(C(O)c2cc3c(N)c(C(=O)Nc4cccc(Cl)c4)sc3nc2C)cc1` (stereo not given): the growth is 24.5%. With `Cc1c2cnccc2c(C)c2c1c1cc(C3OCCCO3)ccc1n2C` the figure was 2% (active); with `O=C(/C=C/C12c3ccccc3C(c3ccccc31)C1C(=O)NC(=O)C12)c1ccc(F)cc1` (stereo not given), 13.2%.

Regarding `O=C1N[C@@H]2[C@@H](O)[C@@H](O)[C@H](O)C[C@H]2c2cc3c(c(O)c21)OCCO3`, the growth was -16.7% (active). Turning to `CN1CCN(Cc2ccc(NC(=O)c3cncc(C#Cc4cncc5ncccc45)c3)cc2C(F)(F)F)CC1`, the growth was 1.13% (active). The figure for `CCn1cc(CNc2ccc(C(=O)Nc3cc4cc(OC)c(OC)cc4c(C)n3)cc2)c(C)n1` is 56.1%; for `CC(C)C[C@@H](C(=O)N[C@H](C(=O)OC1CCCC1)c1ccccc1)[C@H](O)C(=O)NO` it is 73.4%. The figure for `CN1CCCc2cc(/C=C3/SC(=S)N(CCc4ccc(O)cc4)C3=O)ccc21` is 76%; for `N#Cc1c(NC(=O)c2cccs2)[n+]([O-])c2ccc(Cl)cc2[n+]1[O-]` it is -19.9% (active). With `CCCCn1sc(=O)n(Cc2ccc(CNC(=O)OCc3ccc4c(Cl)cc(Cl)c(O)c4n3)cc2)c1=O` the figure was 57.4%. As to `COc1ccccc1NC(=O)c1ccc(/C=C/C(=O)c2nccn2C)cc1`, the growth was -56.5% (active). With `CCOC(=O)/C=C/c1c(C)[nH]c(=O)[nH]c1=O` the figure was 112%; with `COc1ccc2[nH]cc(-c3nc(-c4cn(C)c5ccncc45)cs3)c2c1`, -38.5% (active); with `COCCCOc1cc(C[C@@H](C[C@H](N)[C@@H](O)C[C@H](C(=O)NCC(C)(C)C(N)=O)C(C)C)C(C)C)ccc1OC`, 111%. The figure for `O=C(/C=C\c1ccco1)/C=C/c1ccco1` is 110%. Consider `CCN1CCN(CC(=O)Nc2nc3ccc(NCc4ccc(Br)cc4)cc3s2)CC1`, for which the growth is 86.8%.

As for `COC(=O)Cc1nc(C#N)c(N(C)C)o1`, the growth was 103%.

Take `O=C(Nc1ccc(F)cc1)Nc1ccccc1CNc1nc(Nc2ccc(OCCN3CCCC3)cc2)ncc1Cl`: the growth is 56.2%. Regarding `O=P(O)(O)OCC1OC(n2cnc3c(NCc4ccccc4)ncnc32)C(O)C1O` (stereo not given), the growth is 1.31% (active). As for `CCCCC(=O)Nc1ncc(Cc2ccccc2Cl)s1`, the growth was 45.4%. On to `O=C(CSc1nnc2sc(Nc3cccc(Cl)c3)nn12)c1ccc(F)cc1`, for which the growth is 101%. In the case of `C=C(C)[C@@H]1CC[C@]2(CO)CC[C@]3(C)[C@H](CC[C@@H]4[C@@]5(C)CCC(NCCc6ccc(O)cc6)C(C)(C)[C@@H]5CC[C@]43C)[C@@H]12` (stereo not given in full), the growth is -85.5% (active).

With `N#Cc1c(-c2ccccc2)c(C#N)c2c(C#N)c(N)nn2c1N`, the growth is 31.9%. The figure for `COc1cc(C(=O)c2c(N)ncn2-c2ccccc2)cc(OC)c1OC` is 88.1%; for `O=C(Cn1cc(CN2C(=O)c3ccccc3S2(=O)=O)nn1)Nc1cccc(Cl)c1` it is 108%. `N#Cc1c(-c2ccccc2)cc(-c2ccccc2)n(CCCC(=O)NO)c1=O`: the growth was 25.4%.

As to `CNCc1cccc2c1OCCOCCN(C)C(=O)CN(C)S(=O)(=O)c1ccc(cc1)-c1cnc(N)c(n1)C(=O)N2`, the growth is 51.4%.

On to `COc1ccc(-c2nnc(SCC(=O)Nc3ccc(/C(C)=N\O)cc3)n2-c2ccccc2)cc1OC`, for which the growth is 70.9%. As to `Cc1ccc(-c2nc(C#N)c(S(=O)(=O)NCCO)o2)cc1`, the growth was 65.1%. With `Cc1cc(N2CCN(C)CC2)nc(NCc2cc(Nc3ccnc4cc(Cl)ccc34)ccc2F)n1` the figure was 10.4%.

On to `CCCCCCC(=O)Nc1ncc(Cc2ccc(C)cc2)s1`, for which the growth was 44.2%. For the compound `Cn1ncc2ccc(-c3nc(-c4ccccc4)[nH]c3-c3n[nH]c(=O)n3C3CC3)cc21`, the growth is 111%.

As for `Cc1ccc2nc(Cl)c(Cn3nnnc3SCc3ccccc3)cc2c1`, the growth was 95.4%. For `Cc1nc2sc(C(=O)Nc3ccc(Cl)cc3)c(N)c2cc1C(O)c1ccccc1` (stereo not given), the growth was 53.9%.

For `O=C1NC(=C(Cl)Cl)/C(=N/S(=O)(=O)NCCc2c[nH]c3ccccc23)N1`, the growth was 98.7%. On to `COc1ccccc1-n1c(-c2cc(O)ccc2C)cn2c3c(=O)[nH]c(=O)n(C)c3nc12`, for which the growth is 10.3%.

For `CCCCCCC(CCCC)COC(=O)c1ccc(Cl)cc1` (stereo not given), the growth was 111%.

For the compound `Cn1cc(/C=C2/C(=O)Nc3ccccc32)c2ccccc21`, the growth is 85.1%. In the case of `CN(C)c1ccc(C(=NO)c2ccc(N(C)C)cc2)cc1`, the growth is 51.9%. With `COc1ccc2nc3cc(Cl)ccc3c(NCCN)c2c1`, the growth is -27% (active).
